Test results published in publication PMC4336329 (PLoS ONE, 2015).
About 14,000 (4.5%) of roughly 310,000 compounds showed an effect of 50% or more. The effect is printed as a negative number. The full list was thinned out, with strong results kept by preference.

These compounds were tested against human ether-à-go-go-related gene (hERG) potassium channel (human, UniProt Q12809) (assay: primary screen, population patch clamp on CHO cells stably expressing hERG; higher = less effect of the substance).
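Further: peak tail current of the secondary pulse compared with the same well before compound.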

Chain of human ether-à-go-go-related gene (hERG) potassium channel (Q12809 whole entry, looked up): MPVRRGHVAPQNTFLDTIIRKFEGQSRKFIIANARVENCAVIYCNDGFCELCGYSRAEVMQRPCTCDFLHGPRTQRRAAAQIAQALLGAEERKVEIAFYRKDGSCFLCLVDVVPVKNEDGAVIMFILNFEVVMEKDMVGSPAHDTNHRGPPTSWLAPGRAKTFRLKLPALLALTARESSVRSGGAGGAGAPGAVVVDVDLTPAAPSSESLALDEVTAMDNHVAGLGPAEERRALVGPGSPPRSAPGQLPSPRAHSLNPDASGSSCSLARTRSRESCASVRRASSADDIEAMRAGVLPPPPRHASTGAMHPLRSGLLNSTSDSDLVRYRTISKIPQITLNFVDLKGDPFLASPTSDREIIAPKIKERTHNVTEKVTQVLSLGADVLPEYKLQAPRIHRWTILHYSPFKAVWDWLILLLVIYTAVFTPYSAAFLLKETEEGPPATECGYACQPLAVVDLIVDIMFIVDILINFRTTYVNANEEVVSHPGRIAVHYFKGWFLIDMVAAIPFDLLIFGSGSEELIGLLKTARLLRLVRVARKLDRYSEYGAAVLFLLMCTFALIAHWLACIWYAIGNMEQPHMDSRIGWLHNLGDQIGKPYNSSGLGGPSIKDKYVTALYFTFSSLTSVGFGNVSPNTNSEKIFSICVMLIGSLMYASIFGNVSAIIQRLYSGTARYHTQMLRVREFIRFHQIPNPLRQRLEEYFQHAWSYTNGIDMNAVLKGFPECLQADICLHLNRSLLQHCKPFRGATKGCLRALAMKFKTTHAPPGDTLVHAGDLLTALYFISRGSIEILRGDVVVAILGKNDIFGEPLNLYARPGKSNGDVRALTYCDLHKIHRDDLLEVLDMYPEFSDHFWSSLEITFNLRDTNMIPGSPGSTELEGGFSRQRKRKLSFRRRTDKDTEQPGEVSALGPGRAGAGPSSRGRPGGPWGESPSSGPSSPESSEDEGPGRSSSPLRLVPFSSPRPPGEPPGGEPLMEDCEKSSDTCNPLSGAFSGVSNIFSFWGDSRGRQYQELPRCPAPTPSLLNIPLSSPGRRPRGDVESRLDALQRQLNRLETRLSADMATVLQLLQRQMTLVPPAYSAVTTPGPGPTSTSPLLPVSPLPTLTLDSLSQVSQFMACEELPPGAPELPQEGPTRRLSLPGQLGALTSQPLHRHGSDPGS

Row | Compound | hERG current change (%, negative = inhibition) at 10uM [%]
1 | CC1CCC2(CC1)NC(=O)N(CC(=O)Nc1cccc(C#N)c1)C2=O (centres unmarked) | 9.8
2 | CC(OC(=O)c1ccccc1NCc1ccco1)C(=O)Nc1ncc(Cl)cc1Cl (centres unmarked) | 2.95
3 | CN(C)CCN(Cc1ccccc1)c1ccccn1.Cl | -48.6
4 | Fc1ccc2nc(C3CCN(Cc4nc(CC5CC5)no4)CC3)[nH]c2c1 | -51.9
5 | Cc1ccc(SCn2nnc3ccccc3c2=O)c(C)c1 | -33.8
6 | CC1CCCCC1NC(=O)c1nnc(Cc2ccc(Cl)cc2)o1 (centres unmarked) | -9.72
7 | CN1C=CC2=C(C#N)C(N)C(C#N)(C#N)[C@H](c3ccccc3)[C@H]2C1 (some centres unmarked) | -4.67
8 | COc1cc(CN2CCCC(C(=O)Nc3ccccc3Oc3cccnc3)C2)ccc1F (centres unmarked) | -39
9 | CC(C)(C)c1cc(C(=O)NNc2cccc(Cl)c2)n(Cc2ccccc2)n1 | -4.28
10 | CCc1nnc(NC(=O)CSc2nnc(CNc3ccc(OC)cc3)n2CC)s1 | 13.1
11 | Cc1cccc(-c2oc3ccc(-c4ccc5c(c4)OCO5)cc3c2C(=O)OCc2ccc(O)cc2)c1 | 6.27
12 | C/C(CC(=O)Nc1ccccc1Cl)=N\NC(=O)C(=O)NCCO | 6.65
13 | O=C(c1cccs1)N1CCN(c2ccc(Cl)cc2)CC1 | -13.4
14 | CNC(=O)/C(C#N)=C/c1ccc(-c2ccc(OC)cc2[N+](=O)[O-])o1 | -1.67
15 | O=C(C1COc2ccccc2O1)N1CCOCC1 (centres unmarked) | 10.5
16 | CCOC(=O)C1CCN(C(=O)c2cc3c(-c4ccc(OC)c(OC)c4)nn(C)c3s2)CC1 | -17
17 | CCc1sc(C(=O)N2CCN(c3ccc(F)cc3)CC2)cc1C | -16.3
18 | Fc1ccc(CNCc2ccc(Br)cc2)cc1 | -28.5
19 | CC(C)CN1CCN(Cc2cnc(-c3ccc(Cl)cc3)nc2)CC1CCO (centres unmarked) | -67.2
20 | CC(Oc1ccc(Br)cc1)C(=O)N1CCC(C(N)=O)CC1 (centres unmarked) | -78.1
21 | Cc1ccc(C(=O)Nc2ccc(S(=O)(=O)Nc3ncccn3)cc2)cc1[N+](=O)[O-] | 13.4
22 | CNC(=O)COC(=O)c1cc(-c2ccccc2)nn1-c1ccccc1 | -5.35

Row | Compound | hERG current change (%, negative = inhibition) at 10uM [%]
23 | CCc1cc2c(=O)c(-c3nc4ccccc4n3C)c(C)oc2c(CN2CCN(C)CC2)c1O | 14.3
24 | CC(C)(C)c1ccc(C(=O)C2CCCN(Cc3ccon3)C2)cc1 (centres unmarked) | -1.45
25 | Cn1c(CN2CCCCC2)nc2cc(NC(=O)c3ccccc3Cl)ccc21 | -8.74
26 | CCN(CC)C(=O)c1csc(Nc2cccc3ccccc23)n1 | -16.9
27 | O=C(Nc1c2c(nn1-c1ccccc1)CS(=O)C2)c1ccc(S(=O)(=O)N2CCOCC2)cc1 (centres unmarked) | 17.4
28 | COc1ccc(-c2nnc(NC(=O)C3CCCN3S(=O)(=O)c3cccs3)o2)cc1 (centres unmarked) | -3.47
29 | O=C(NCCN1CCN(C(=O)c2cccs2)CC1)C(=O)Nc1ccc(Br)cc1 | -73.7
30 | Cc1ccc(S(=O)(=O)N2CCN(S(=O)(=O)c3ccc(C)cc3)C2)cc1 | -24.9
31 | N=c1c(C(=O)NCCc2ccccc2)cc2c(=O)n3ccccc3nc2n1CCCN1CCOCC1 | -76.2
32 | O=[N+]([O-])c1ccccc1N(CC1CO1)S(=O)(=O)c1ccccc1 (centres unmarked) | 2.02
33 | Cc1c(Nc2nc3ccccc3nc2NS(=O)(=O)c2cccs2)c(=O)n(-c2ccccc2)n1C | 1.13
34 | CCCCCN(C(=O)CCC(=O)OCC(=O)N(C)Cc1ccc(C)cc1)c1c(N)n(CCCC)c(=O)[nH]c1=O | 1.93
35 | COc1ccc(CNC(=O)CCCn2nc(C)n3c(cc4sccc43)c2=O)cc1 | -1.61
36 | Cn1cc(CN2CCN(CCO)CC2)c(-c2ccc(Oc3ccccc3)cc2)n1 | -32.3
37 | CCCCn1c(CCC)nc([N+](=O)[O-])c1Sc1ccc(Cl)cn1 | -53.2
38 | COc1ccc(NS(=O)(=O)c2ccc(C)c(C(=O)N(C)CC(=O)Nc3cccc(OC)c3)c2)cc1 | -9.42
39 | C=C(C)c1cccc(C(C)(C)NC(=O)NCc2ccncc2)c1 | -9.41
40 | CCOC(=O)C1(Cc2ccc(Cl)cc2)CCN(C(C)Cc2ccc(O)c(OC)c2)CC1 (centres unmarked) | -70.8
41 | COc1ccc(C(=O)/C=C/NCc2ccc(C)cc2)cc1 | -17.2
42 | CCN(CC)C(=O)c1csc(Nc2ccc(C)cc2)n1 | -34.8
43 | CCc1cc(=O)oc2cc(OS(C)(=O)=O)ccc12 | -5.44
44 | O=C(c1ccco1)N1CCN(C(=O)c2cc3sccc3n2Cc2ccccc2)CC1 | -55.6

Row | Compound | hERG current change (%, negative = inhibition) at 10uM [%]
45 | Cc1ccccc1OCc1nnc(SCC(=O)O)n1-c1cccc(Cl)c1 | 5.63
46 | Cc1ccccc1C(=O)N1CCCC(N2CCN(Cc3ccc4c(c3)OCO4)CC2)C1 (centres unmarked) | -11.7
47 | CO/N=C/C=C1/N(C)c2ccccc2C1(C)C | 19.8
48 | CCCc1cc(N2CCCC(C(=O)Nc3ccc(OC)cc3OC)C2)n2ncnc2n1 (centres unmarked) | -51.4
49 | Cc1cc2oc(=O)cc(CN3CCOCC3)c2cc1O | -22.6
50 | CN(CCCNC(=O)CCC(=O)N1CCOc2ccccc21)Cc1ccccc1 | -30.7
51 | Cc1cc(CN2CCCC(CNC(=O)c3ccc(F)cc3)C2)cc(C)c1O (centres unmarked) | -24.1
52 | Cc1c(Cl)c([N+](=O)[O-])nn1CCCC(=O)Nc1cccnc1 | -2.96
53 | CCCCc1ncc(CN2CCN(Cc3ccc(C)cc3)C(CCO)C2)[nH]1 (centres unmarked) | -57.9
54 | CC(CCc1ccccc1)N(C)CC(O)c1cccc([N+](=O)[O-])c1.Cl (centres unmarked) | -68.6
55 | CCOC(=O)c1cc2c(=O)n3ccccc3nc2n(Cc2ccco2)c1=NC(=O)c1ccccc1OC | -68.9
56 | CCN(CC)CCCn1c2c(c(SCC(=O)Nc3nc(C)cs3)nc1=O)CCC2 | -42.6
57 | Cc1c(NC(=O)c2ccccc2NC(=O)COc2ccccc2)cccc1C(=O)O | 14.2
58 | Cc1ccc(C)c(NC(=S)N(CCc2ccncc2)C(C)C)c1 | -42.1
59 | COc1cccc(NC(=S)N(CCCN2CCCC2)Cc2ccco2)c1 | -46.3
60 | O=C(c1ccncc1)c1ccc(N2CCN(C3CC(=O)N(Cc4cccs4)C3=O)CC2)cc1 (centres unmarked) | -79.3
61 | Cc1nc2c(-c3ccc(F)cc3)c(C)nn2c(C)c1CCC(=O)NC(C)CCc1ccco1 (centres unmarked) | -68.8
62 | CC(=O)Nc1cccc(NC(=O)CSc2nccn2Cc2ccco2)c1 | 14
63 | COc1ccc(C(c2nnnn2Cc2ccccc2)N2CCN(c3ccccc3)CC2)cc1.Cl (centres unmarked) | -6.94
64 | Cc1ccccc1C(=O)NC1CCN(CC(=O)NCc2cccs2)CC1 | 6.14
65 | CN1CCN(c2ccccc2NC(=O)c2ccc(-c3ccccc3[N+](=O)[O-])o2)CC1 | -67.9
66 | CCCN1CCC(NC(=O)Nc2ccc([N+](=O)[O-])cc2)CC1 | -32.2

Row | Compound | hERG current change (%, negative = inhibition) at 10uM [%]
67 | NC(=O)C1CCN(C2=C(NS(=O)(=O)c3ccc(Br)cc3)C(=O)c3ccccc3C2=O)CC1 | -72.1
68 | CCN(CC)c1ncnnc1-c1ccccc1 | 15.9
69 | NC(=O)C1CCN(C(=O)c2ccc3c(=O)n(Cc4ccco4)c(SCC(=O)c4ccccc4)nc3c2)CC1 | 6.75
70 | Cc1ccc(C)c2[nH]c(=O)c(CN(Cc3ccco3)S(=O)(=O)c3ccc4c(c3)OCCO4)cc12 | 9.44
71 | Cc1c(NC(=O)COC(=O)/C=C/c2cccc(Br)c2)c(=O)n(-c2ccccc2)n1C | -15.8
72 | O=C(Cn1c(CO)nc2ccccc21)Nc1cc(C(F)(F)F)ccc1N1CCOCC1 | 1.37
73 | CC(=O)c1cccc(S(=O)(=O)N2CCC(n3nnc4cc(F)ccc43)CC2)c1 | -63.7
74 | CCCN(Cc1nnc(-c2ccccc2Cl)o1)C(=O)c1cc([N+](=O)[O-])cc([N+](=O)[O-])c1 | -55.1
75 | O=C(CCC(=O)N1CCOc2ccc(Cl)cc21)NCCCN1CCN(c2ccccc2F)CC1 | -66.5
76 | CS(=O)(=O)c1ccc(C(=O)Nc2cccc(-c3nc4ccccc4[nH]3)c2)cc1 | 16
77 | CCC1Oc2ccccc2N(CC(=O)NCCC2=CCCCC2)C1=O (centres unmarked) | 3.64
78 | O=C(c1ccc2oc(Cc3ccc(Cl)cc3)nc2c1)N1CC[C@H](O)C1 | 4.21
79 | Cc1cccc(C)c1NC(=S)N(CCc1ccncc1)C(C)C | -1.45
80 | Cc1c(CCOC(=O)CC23CC4CC(CC(C4)C2)C3)sc[n+]1Cc1ccccc1.[Cl-] | -42.1
81 | Cc1cc(/C=N/O)c(C)n1-c1ccc(Br)cc1 | -34.2
82 | Cn1cnc(S(=O)(=O)N2CCN(c3ccccc3)CC2)c1 | 17.3
83 | C#CCOCCOCCOCCNc1nc(N2CCN(C(=O)[C@H]([C@@H](C)CC)n3cc([C@@H](N)CC(C)C)nn3)CC2)nc(N2CCN(C(=O)[C@H](CCCCN)n3cc([C@@H](N)CC(C)C)nn3)CC2)n1.Cl | -10.1
84 | CCS(=O)(=O)NCC(c1cccnc1)N1CCN(c2ccccc2F)CC1 (centres unmarked) | -3.19
85 | COc1cc2c(C(=O)OCCN(C)C)c(CSc3ccccc3)n(C)c2cc1Br | 5.67
86 | COc1cc(NC(=O)C2CCN(c3cnccn3)CC2)cc(OC)c1OC | 19.5
